The source of these data is PubChem BioAssay (NCATS).

Structures are written as SMILES. Inconclusive results are not listed. Active and inactive are the calls of the source. Unless noted, calls follow the shape of the dose curve; as a rule, active = well fitted curve in the direction sought with a large enough effect; inconclusive = small, poorly fitted or top-dose-only effect, or another doubt; inactive = no such curve, though single readings can be large; an effect the other way counts as inactive or inconclusive.

Test [1] in a line: High-throughput drug toxicity screening in the BPDCN cell line Gen2.2 (AID 1224824; call rule not given here;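 also: cells exposed to compounds for 48 h before reading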). The conditions noted are these: Gen2.2 BPDCN cells; at 45.8 µM (top of the series) unless noted. A digest of the protocol:
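Gen2.2, 500 cells/well, phenol red-free RPMI/10% FBS/Pen-Strep; 48 h cpd, 37 °C/5% CO2; CTG lum, 15 min RT. Norm: DMSO = 100%, bortezomib 9.2 uM final = 0%.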

Test [2] can be described thus: High-throughput drug toxicity screening in the BPDCN cell line Cal-1 (AID 1224825; call rule not given here). The conditions noted are these: Cal-1 BPDCN cell viability, qHTS; at 45.8 µM (top of the series) unless noted. A digest of the protocol: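 Viability of the BPDCN line Cal-1 is measured as ATP-based luminescence (CellTiter-Glo) following 48 h incubation with compounds. Percent activity uses DMSO-treated wells as 100% and 9.2 uM bortezomib as 0%.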

A short description of test [3]: qHTS assay for measurement of the activity of small molecule inhibitors on Zika virus induced Caspase-3 activity in human iPSC derived neural progenitor cells (hNPCs) (AID 1224857). Also: % of control where 0% means no effect; nearly all actives have a fitted effect of over 65% in size. A digest of the protocol: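 In medium with heparin 2 ug/ml and cyclopamine 2 uM, hNPCs (350 cells/well) received compound for one hour and then Zika virus at 2 FFU/cell; caspase activity was measured by Caspase-Glo 3/7 luminescence 6 h post-infection.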

The nature of test [4]: qHTS assay for measurement of the activity of small molecule inhibitors on Zika virus induced Caspase-3 activity in human astrocytoma cells (AID 1224859).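 Also: plate controls were ZIKV-infected untreated cells for no effect and uninfected cells for full effect.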 Summed up: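 A cell-based luminescent caspase-3/7 assay used SNB-19 cells infected with ZIKV (2 FFU/cell) for 6 h following 1 h compound pretreatment.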
Test [5] is described as follows: qHTS Screen of the MIPE 4.0 Collection Against Ewings Sarcoma (RDES) (AID 1259252). Also: nearly all actives have a fitted effect of over 35% in size. Also: potency is read from the fitted curve at half-maximal effect. A digest of the protocol: (§1)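 Measured: ATP luminescence (CellTiter-Glo) 10 min after reagent addition, following 48 h drug treatment. Relative luciferase units converted to percent activity, with no-cell wells as full and DMSO wells as zero inhibition.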
The nature of test [6]: qHTS Screen of the MIPE 4.0 Collection Against Ewings Sarcoma (TC71) (AID 1259253). Also: nearly all actives have a fitted effect of over 40% in size. Also: potency is read from the fitted curve at half-maximal effect. A digest of the protocol: as §1
Test [7] is described as follows: qHTS Screen of the MIPE 4.0 Collection Against Ewings Sarcoma (EW8) (AID 1259255). Also: nearly all actives have a fitted effect of over 35% in size. Also: potency is read from the fitted curve at half-maximal effect.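 As to viability: 100% = DMSO-treated cells and 0% = medium-only wells without cells.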 A digest of the protocol: as §1
Test [8] can be described thus: qHTS Screen of the MIPE 4.0 Collection Against Ewings Sarcoma (TC32) (AID 1259256). Also: nearly all actives have a fitted effect of over 45% in size. Also: potency is read from the fitted curve at half-maximal effect. Summed up:
as §1

The nature of test [9]: P-glycoprotein substrates identified in KB-8-5-11 adenocarcinoma cell line, qHTS therapeutic library screen (AID 1346987). Also: nearly all actives have a fitted effect of over 65% in size. Also: potency is read from the fitted curve at half-maximal effect. A digest of the protocol: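 Human cervical adenocarcinoma KB-8-5-11 cells, selected in colchicine to over-express P-gp and assayed without it, were exposed for 72 h to titrated compounds. An ATP-based luminescent viability signal gave AC50.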

Regarding `Cc1ccc([N+](=O)[O-])cc1S(=O)(=O)N(C)N=Cc1cnc2ccc(Br)cn12`, the cell viability, % of control (lower = more cytotoxic) in test [1] was 28.8%. The viability (% of control) in test [2] is 3.92%. Further, the Potency result in test [3] and in test [4] was “inactive” in each case. The Potency in test [5] is 29.6 nM (active); in test [6] it was 20.9 nM (active); in test [7] it was 37.2 nM (active); in [8], 46.9 nM (active); in [9], 20.9 nM (active).
For `CC(=O)NC(CS)C(=O)O` (configuration not stated), the cell viability, % of control (lower = more cytotoxic) in test [1] was found to be 87%. Also, in test [2], the viability (% of control) was found to be 93.6%. Moreover, the Potency result in test [3], in test [4], in [5], in test [6], in test [7] and in [8] was “inactive” each time. Also, the Potency result in [9] is “inactive”.
As for `CC(C)(O)[C@H]1CC[C@@](C)([C@H]2[C@@H](O)C[C@@]3(C)[C@@H]4C[C@H](O[C@@H]5O[C@H](CO)[C@@H](O)[C@H](O)[C@@H]5O)[C@H]5C(C)(C)[C@@H](O[C@@H]6OC[C@@H](O)[C@H](O)[C@@H]6O)CC[C@@]56C[C@@]46CC[C@]23C)O1`, the cell viability, % of control (lower = more cytotoxic) in test [1] amounted to 1050%. In addition, in [2], the viability (% of control) was determined as 112%. Besides, the Potency entry in test [3], in test [4], in [7], in [8] and in test [9] was “inactive” each time. In addition, the results for the Potency in test [5] and in test [6] were 10500 nM (active) and 8330 nM (active), respectively.
Regarding `O=C(O)CCCCCC(=O)NN=C1CCCC1`, the cell viability, % of control (lower = more cytotoxic) in [1] is 141%. In addition, the viability (% of control) in test [2] worked out at 105%. Besides, the Potency entry in [3], in test [4], in test [5], in test [6], in [7] and in test [8] was “inactive” throughout. In test [9], the Potency entry is “inactive”.
For the compound `O=C(C=Cc1ccc(CN(CCO)CCc2c[nH]c3ccccc23)cc1)NO`, the cell viability, % of control (lower = more cytotoxic) in [1] stood at 4.89%. In addition, the viability (% of control) in [2] was found to be 3.46%. For the same compound, the Potency entry in test [3] and in [4] was “inactive” each time. Besides, the Potency in test [5] is 209 nM (active); in [6], 187 nM (active); in test [7], 148 nM (active); in [8], 148 nM (active); in test [9], 590 nM (active).
For `CCNC(=O)c1cc2c(-c3cc(OCCN4CCCC4)c(Cl)cc3Cl)nc(N)nc2s1`, the cell viability, % of control (lower = more cytotoxic) in test [1] stood at 13.8%. Moreover, the viability (% of control) in test [2] was 13.8%. Besides, the Potency entry in [3] and in [4] was “inactive” each time. The Potency in [5] is 1180 nM (active); in test [6], 1320 nM (active); in test [7], 1180 nM (active); in test [8] it was 590 nM (active); in test [9], 5260 nM (active).
For the compound `O=C(O)C[C@H](O)C[C@H](O)C=Cc1c(C2CC2)nc2ccccc2c1-c1ccc(F)cc1`, the cell viability, % of control (lower = more cytotoxic) in [1] turned out to be 4.71%. In addition, the viability (% of control) in [2] was found to be 38.9%. The Potency result in [3] and in test [4] was “inactive” throughout. The Potency in [5] was 2640 nM (active); in [6], 1870 nM (active); in [7], 3720 nM (active); in test [8], 1050 nM (active); in test [9], 7430 nM (active).
Regarding `CCCCCN=C(N)NN=Cc1c[nH]c2ccc(OC)cc12`, the cell viability, % of control (lower = more cytotoxic) in [1] was determined as 38.7%. Moreover, in test [2], the viability (% of control) worked out at 11.8%. Further, the Potency result in test [3] and in [4] was “inactive” in each case. Moreover, the Potency in [5] was 6620 nM (active); in test [6] it was 10500 nM (active); in test [7], 6620 nM (active); in test [8] it was 4180 nM (active); in test [9], 10500 nM (active).
`CN[C@H](CC(C)C)C(=O)N[C@H]1C(=O)N[C@@H](CC(N)=O)C(=O)N[C@@H]2C(=O)N[C@H]3C(=O)N[C@H](C(=O)N[C@H](C(=O)O)c4cc(O)cc(O)c4-c4cc3ccc4O)[C@H](O)c3ccc(c(Cl)c3)Oc3cc2cc(c3O[C@@H]2O[C@H](CO)[C@@H](O)[C@H](O)[C@@H]2O[C@H]2C[C@](C)(N)[C@H](O)[C@H](C)O2)Oc2ccc(cc2Cl)[C@H]1O`: the cell viability, % of control (lower = more cytotoxic) in [1] was found to be 160%. The viability (% of control) in [2] was 93.1%. Moreover, the Potency entry in [3], in test [4], in test [5], in test [6], in [7] and in test [8] was “inactive” throughout. Besides, the Potency result in test [9] was “inactive”.
As to `Cc1cc(-c2nnc3n2CCCCC3)c(C)n1-c1ccccc1`, the cell viability, % of control (lower = more cytotoxic) in test [1] was 229%. In addition, the viability (% of control) in test [2] turned out to be 98.4%. For the same compound, the Potency result in [3], in [4], in test [5], in [6], in test [7] and in test [9] was “inactive” each time. Moreover, in test [8], the Potency was 18700 nM (active).
On to `CC(C)Oc1ccc(C(=O)N[C@H](CNC(=O)CN(C)C)Cc2ccc(-c3cn4cccc([C@H](C)O)c4n3)cc2)cc1Cl`, for which the cell viability, % of control (lower = more cytotoxic) in [1] is 61.2%. For the same compound, the viability (% of control) in [2] amounted to 18.5%. The Potency result in test [3] and in test [4] was “inactive” throughout. Also, the Potency in test [5] was 235 nM (active); in [6] it was 372 nM (active); in [7], 235 nM (active); in test [8] it was 4.2 nM (active); in [9], 26400 nM (active).
In the case of `Cn1cc(-c2cnn3c(N)c(Br)c([C@H]4CCCNC4)nc23)cn1`, in [1], the cell viability, % of control (lower = more cytotoxic) was 8.78%. Besides, the viability (% of control) in test [2] came out at 14.4%. For the same compound, the Potency entry in [3], in [4] and in [9] was “inactive” each time. Moreover, the Potency was 332 nM (active) in test [5], 118 nM (active) in test [6], 148 nM (active) in test [7] and 187 nM (active) in [8].
Turning to `Nc1ccn(C2CO[C@H](CO)O2)c(=O)n1` (some centres not stated), the cell viability, % of control (lower = more cytotoxic) in test [1] is 203%. Further, the viability (% of control) in test [2] turned out to be 99.2%. Also, the Potency result in [3], in test [4], in test [5], in test [6], in [7] and in test [8] was “inactive” each time. The Potency entry in test [9] is “inactive”.
